Consider 27 compounds from PubChem BioAssay AID588453 (National Center for Advancing Translational Sciences (NCATS), 2011).

Molecules are shown by their SMILES. Hit rate of the full screen: of about 390,000 compounds, about 4,000 (1%) were called active. Not shown: some 4% with an inconclusive outcome. The call rests on the fitted dose curve; in most records, active means well fitted inhibition curve with a large enough effect; inconclusive means small, poorly fitted or top-dose-only effect; inactive means no such curve, though single readings can be large or run the other way. Shown is part of a subset that was picked to be rich in actives. A call without a number means that no potency is given here.
Potency means the concentration at half of the fitted maximal effect.

The target of this assay is Thioredoxin reductase 1, cytoplasmic (Rattus norvegicus) (UniProt O89049). In words: qHTS Assay for Inhibitors of Mammalian Selenoprotein Thioredoxin Reductase 1 (TrxR1): qHTS. Further: nearly all actives have a fitted effect of over 65% in size. The settings on record: recombinant rTrxR1, NADPH fluorescence consumption, selenite substrate; series mostly up to 114 µM. The method in brief: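 Rat TrxR1 (90 nM in the dispensed reagent) was pre-reduced with 400 uM NADPH for 5 min at room temperature, then incubated with compound for 15 min. After 400 uM selenite was added, NADPH fluorescence (Ex 340/Em 450 nm) was followed for 8 min.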
Chain of Thioredoxin reductase 1, cytoplasmic (Rattus norvegicus) (O89049 whole entry, looked up): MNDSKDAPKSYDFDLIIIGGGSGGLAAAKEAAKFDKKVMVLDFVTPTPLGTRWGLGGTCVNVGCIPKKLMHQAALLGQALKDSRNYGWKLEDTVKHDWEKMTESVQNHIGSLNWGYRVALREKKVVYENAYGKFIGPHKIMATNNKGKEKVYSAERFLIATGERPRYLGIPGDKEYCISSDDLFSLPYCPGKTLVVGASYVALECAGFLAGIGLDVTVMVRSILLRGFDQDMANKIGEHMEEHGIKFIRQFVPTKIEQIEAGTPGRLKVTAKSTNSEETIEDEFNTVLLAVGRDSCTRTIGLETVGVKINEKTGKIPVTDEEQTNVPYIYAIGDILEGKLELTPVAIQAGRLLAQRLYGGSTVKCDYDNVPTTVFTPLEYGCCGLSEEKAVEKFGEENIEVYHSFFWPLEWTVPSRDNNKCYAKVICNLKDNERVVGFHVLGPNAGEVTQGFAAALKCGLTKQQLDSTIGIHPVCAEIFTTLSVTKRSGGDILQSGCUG
Regarding `Cc1ccc(Nc2c(-c3ccc(Cl)cc3)nc3sccn23)c(C)c1`, the Potency result was “inactive”.

As to `Cc1cccc(C2CC(=O)Oc3c2c(=O)n(C)c2ccccc32)c1` (configuration not stated), the Potency result is “inactive”.

Take `CO[C@H]1O[C@@H]2O[C@@]3(C)CC[C@@H]4[C@@H](C)CC[C@@H]([C@H]1C)[C@@]24OO3`: the Potency entry is “inactive”.

Turning to `COc1cc2nc(N3CCCN(C)CC3)nc(NC(C)C)c2cc1OC`, the Potency entry was “inactive”.

For the compound `COc1cc(Cl)c(C)cc1NC(=O)CSc1nnc(-c2ccco2)n1CC(C)C`, the Potency was 12.6 µM (active).

For `COc1ccc(CCn2cc3c(c2-c2ccc(Br)cc2)c(=O)n(C)c(=O)n3C)cc1OC`, the Potency result is “inactive”.

For `COc1cccc(Cn2c(SCc3ccc(C(=O)N4CCCCC4)cc3)nc3ccncc32)c1`, the Potency result was “inactive”.

On to `O=c1cc(-c2ccccc2)n2c(SCc3ccccc3)nnc2[nH]1`, for which the Potency entry was “inactive”.

Regarding `CC(/C=C/c1ccccc1)=N\NC(=O)C1CC1(C)c1ccccc1` (configuration not stated), the Potency entry was “inactive”.

As for `O=C1/C(=C\c2ccc(O)cc2)CCC1CNc1ccc(Cl)cc1` (configuration not stated), the Potency was 22.4 µM (active).

Consider `O=C(CSc1nnc(-c2ccco2)n1CC1CCCO1)c1ccccc1` (configuration not stated), for which the Potency was 44.7 µM (active).

In the case of `CCc1ccc(S(=O)(=O)N/N=C\c2ccc([N+](=O)[O-])o2)cc1`, the Potency is 14.1 µM (active).

In the case of `C=CCN1C(=O)C(O)(CC(=O)c2ccc(Cl)cc2)c2ccccc21` (configuration not stated), the Potency is 35.5 µM (active).

Turning to `COc1ccc(NC(=O)CSc2nc3ncccc3[nH]2)c(OC)c1`, the Potency entry is “inactive”.

Take `CCOc1ccc(C(C)=O)cc1COC(=O)c1cnc(Cl)c(Cl)c1`: the Potency result was “inactive”.

On to `COc1ccccc1/C=C/C(=O)OCC(=O)NC1CCCCCC1`, for which the Potency entry was “inactive”.

Consider `CN(C)c1ccc(/C=C/c2sc3ccccc3[n+]2CCCCBr)cc1`, for which the Potency entry is “inactive”.

With `CC1(C)C/C(=N/Nc2ccc([N+](=O)[O-])cc2[N+](=O)[O-])C(C)(C)O1`, the Potency result is “inactive”.

Regarding `Cc1c(NC(=O)Cc2ccccc2)cccc1-c1nc2cccnc2s1`, the Potency entry is “inactive”.

Turning to `CCOC(=O)c1c(NC(=O)c2ccc(S(=O)(=O)N3CCCC(C)C3)cc2)sc2c1CCN(C(C)C)C2` (configuration not stated), the Potency result is “inactive”.

For the compound `COc1ccccc1NC(=O)N(O)C1(C#N)CCCCC1`, the Potency entry was “inactive”.

Turning to `COc1cccc(C(=O)Oc2cc(C)[nH]c(=O)c2[N+](=O)[O-])c1`, the Potency entry is “inactive”.

In the case of `O=C(Nc1ccc([N+](=O)[O-])cc1)c1cnn2c1NC(=C1CC1)C=C2C(F)F`, the Potency entry is “inactive”.

Take `CCc1ccc2oc(-c3ccc(C)c(NC(=O)/C=C/c4ccco4)c3)nc2c1`: the Potency entry is “inactive”.

On to `CC(C)(C(=O)NO)c1ccccc1`, for which the Potency result was “inactive”.

Consider `Cc1ccc(COC(=O)CN2C(=O)NC3(CCCC3)C2=O)cc1`, for which the Potency result was “inactive”.

On to `OCC(O)C(O)C(O)C(O)C=Nc1ccc(/C=C/c2ccnc3ccccc23)cc1` (configuration not stated), for which the Potency entry is “inactive”.
